# In the library only some 9% were active in any assay of this set; here they are far more common.
# IMPase cell inh: IMPase inhibition in cells | CHO-M1 cells, IP1 accumulation, HTRF TR-FRET ratio | 120,000 tested, under 10 active | inhibition (IP1 accumulation), % at 46.1 µM; active means well fitted curve in the direction sought with a large enough effect in the signal ratio, not every such curve was filed as active; inconclusive means small, poorly fitted or top-dose-only effect, or a change in a side signal; inactive means no such curve, though single readings can be large or run the other way; the % refers to the signal ratio;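 further: cells stimulated with carbachol in lithium chloride buffer; plate controls were DMSO basal wells for no effect and reference inhibitor wells for full effect; higher means more IMPase inhibition seen as more IP1 and lower FRET ratio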
#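 In this qHTS, compounds (final up to 46 uM) act on CHO-M1 cells that are then activated through the M1 receptor with carbachol, in pH 7.4 buffer containing 50 mM LiCl, for 30 min. IP1 accumulation is quantified by the IP-One immunoassay.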
# ALDH1A1 inh: blocks purified human ALDH1A1 activity; P00352; Purified ALDH1A1, NADH fluorescence, propionaldehyde substrate; Potency, µM (titrated, usually from 75.3 µM), without a hit: at the top dose activity, negative = inhibition, most hits filed as inhibitors; 220,000 tested, 7.3% active;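 further: potency means the concentration at half of the fitted maximal effect; plate controls were no enzyme wells and a reference inhibitor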
# Target sequence (P00352 whole entry, looked up): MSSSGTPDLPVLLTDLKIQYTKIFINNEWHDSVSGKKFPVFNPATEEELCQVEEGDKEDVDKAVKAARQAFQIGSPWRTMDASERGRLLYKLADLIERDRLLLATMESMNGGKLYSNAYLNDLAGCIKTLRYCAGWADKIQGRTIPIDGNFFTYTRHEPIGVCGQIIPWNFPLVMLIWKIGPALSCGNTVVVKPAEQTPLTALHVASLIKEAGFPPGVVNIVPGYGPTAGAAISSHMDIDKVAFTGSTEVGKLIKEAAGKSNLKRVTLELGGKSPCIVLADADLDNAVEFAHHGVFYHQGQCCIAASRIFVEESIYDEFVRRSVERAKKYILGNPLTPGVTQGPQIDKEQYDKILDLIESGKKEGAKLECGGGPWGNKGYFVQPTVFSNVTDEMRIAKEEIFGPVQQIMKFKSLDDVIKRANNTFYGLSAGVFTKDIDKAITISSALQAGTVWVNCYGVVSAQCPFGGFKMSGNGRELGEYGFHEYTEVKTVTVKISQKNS
# HPGD block: blocks human HPGD enzyme activity. AID 894. purified HPGD, NADH fluorescence kinetic, PGE2 substrate. 150,000 tested, 4.3% active. Potency, µM, for the others: top-dose activity change, negative = inhibition, hits mostly inhibitors; further: potency means the concentration at half of the fitted maximal effect
#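 NADH formation kinetics: reaction with 30 uM PGE2 and 1 mM NAD+ (final), 20 nM enzyme, Tris-HCl pH 8 with Tween 20, after 15 min compound preincubation at room temperature. Fluorescence change, last versus first of five reads.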
# An asterisk follows results filed as active; ? = inconclusive; / = no result given; ! = not active in a repeat; [ ] = dose if it differs, or a comment. Unless noted, the call rests on the fitted dose curve; in most records, active means well fitted inhibition curve with a large enough effect (not every such curve was filed as active); inconclusive means small, poorly fitted or top-dose-only effect, or another doubt; inactive means no such curve, though single readings can be large or run the other way. Unless noted, on the % scale 0 is the no-effect control and ±100 the full control effect.
SMILES,IMPase cell inh,ALDH1A1 inh,HPGD block
c1nnc2c3c4c(sc3ncn12)CCCC4,-5.2,21.6%,-1.5%
CCN(C(=O)CSc1nnc2nc(C)cc(C)n12)c1ccccc1,/,-6.9%,/
Nc1ncnc2c1ncn2[C@@H]1O[C@@H](C(=O)NC2CC2)[C@H](O)[C@@H]1O,1.2,/,/
Cc1ccc(-c2noc(C3CCCN(S(=O)(=O)c4ccc(S(=O)(=O)N(C)C)cc4)C3)n2)o1 (stereo not drawn),4.4,25.1µM*,-12.3%
O=C(/C=C/c1ccccc1Cl)NC(=S)Nc1ccccc1C(=O)NC1CCCCC1,0.5,22.4µM*,28.2µM*
COc1cccc(-c2ccc3ncnc(N4CCN(C)CC4)c3c2)c1,/,29.6%,/
CCOC(=O)C1(Cc2ccccc2Cl)CCN(Cc2csc(C(C)=O)c2)CC1,/,-9.5%,/
CCCCn1c(=O)c2c(c3ccccc31)OCC(=O)N2,6.9,20µM*,-11.0%
O=c1cc(-c2ccc([N+](=O)[O-])cc2)nc2cc(-c3ccc(F)cc3)[nH]n12,/,7.94µM*,-23.2%
CCOc1cc(CNc2ccc(N(C)C)cc2)cc(Br)c1OCC(=O)NC(C)(C)C,?,3.16µM*,-24.0%
COc1ccc(CCC(=O)NCCc2cn3c(C)csc3n2)cc1,-8.2,17.8µM*,-6.2%
Cc1[nH]n(-c2ccccc2)c(=O)c1C(=O)c1ccc([N+](=O)[O-])cc1,/,-13.9%,/
C/C(=C\CO)CCC(C)CCCC(C)CCCC(C)C (stereo not drawn),/,-15.6%,-8.7%
O=C(CNC(=O)c1cccs1)OCC(=O)c1ccccc1Cl,/,0.8%,/
CCOCCOC(=O)C1=C(C)N(C)C(=O)NC1c1ccccc1Cl (stereo not drawn),11.4,7.9%,-3.5%
C/C(=N/Nc1ccc(C(=O)O)cc1)c1ccc(O)c(O)c1O,/,?,25.1µM*
COc1ccc(C)cc1C(=O)CCC(=O)NC1CCCCC1,/,-4.9%,/
CCC(CC)c1nnc(NC(=O)Cc2ccccc2[N+](=O)[O-])s1,/,20µM*,/
CC(c1ccccc1)n1cc(C(=O)NCc2ccccn2)nn1 (stereo not drawn),0.2,1.6%,-3.9%
C/C(Cn1nc([N+](=O)[O-])cc1C)=N\NC(=O)c1cccc(Br)c1,-17.8,?,-9.3%
CCNc1nc(SC(C)C(=O)OC)nc(N2CCOCC2)n1 (stereo not drawn),12.1,18.9µM*,-10.4%
CC1CN(CCc2ccccc2)c2nc3c(c(=O)[nH]c(=O)n3C)n2C1 (stereo not drawn),-7.6,-14.4%,-6.0%
Cc1ccc(SCC(=O)NCc2ccc(F)cc2)cc1,/,1.4%,/
O/N=C(\c1ccc(Cl)cc1Cl)c1ncc(C(F)(F)F)cc1Cl,2.8,?,25.1µM*
O=C(CSc1ccc(Cl)cc1)NCc1ccco1,/,-8.8%,/
SMILES,IMPase cell inh,ALDH1A1 inh,HPGD block
CCOc1ccc(S(=O)(=O)N(CC(=O)Nc2ccc3c(c2)OCO3)c2ccccc2)cc1,15.5,/,/
Cc1ccc(-n2c(N)c(-c3nc4ccccc4n3C)sc2=S)cc1,0.2,3.55µM*,6.31µM*
COc1ccc(Cl)cc1NC(=S)NCCSc1ccc(C)cc1,-2.7,?,/
Cc1cc(OC(=O)c2c(C)cc(O)cc2O)cc(O)c1C(=O)O,/,-12.6%,15.8µM*
c1ccc(CSc2n[nH]c(-c3ccco3)n2)cc1,?,-5.1%,12.6µM*
CCN(CC)c1ccc(NC2=C(Cl)C(=O)c3ccccc3C2=O)cc1,/,10µM*,7.94µM*
CCn1c(SCC(=O)c2cc(OC)ccc2OC)nnc1C(C)C,2.4,28.2µM*,-16.4%
CCOC(=O)c1ccc(Cl)c(NC(=O)c2cccnc2)c1,/,11.2µM*,/
CCOC(=O)C1=C(C)OC(N)=C(C#N)C1c1ccsc1 (stereo not drawn),2.5,?,-18.6%
O=C(CSCc1ccco1)c1ccc(Cl)s1,14.1,?,20µM*
CC(C)CCNC(=O)COC(=O)c1cc(Br)c(Br)s1,/,-3.1%,/
CCc1cc(-c2n[nH]c(=S)n2-c2ccccc2C)cs1,2.9,8.91µM*,?
COc1cc(OC)c(Nc2nc3ccc(C(=O)c4ccccc4)cc3n3c(C)nnc23)cc1Cl,4.3,/,/
Cn1c(=O)c(C(=O)c2ccccc2)nc2ccccc21,1.6,0.4%,-21.1%
Cc1cccc(OCCCC(=O)NCC(=O)Nc2cccc(C)c2C)c1,/,-3.9%,/
COc1cccc(CC(NC(C)=O)C(=O)NC2CCN(S(=O)(=O)c3cccc4ccccc34)CC2)c1 (stereo not drawn),9.4,-3.2%,-0.5%
Clc1ccc(-c2nnc(CSc3nnc(-c4cccs4)o3)o2)cc1,-11.3,-4.5%,-11.9%
CCCc1[nH]nc2c1C(c1ccc(O)cc1OCC)C(C#N)=C(N)O2 (stereo not drawn),4.1,17.8µM*,-5.0%
CCC(=O)c1cccc2c1N=CC1=C(CC(C)(C)CC1=O)N2,-1.0,?,-1.2%
CC(C)CCn1c(=O)c2ccccc2n2c(CCl)nnc12,/,25.1µM*,/
CC(=O)N1CCC(=NNC(=O)c2cccs2)CC1,/,-15.5%,0.2%
CCOC(=O)c1sc(NC(=O)CSc2nc(C)cc(C)c2C#N)c(C#N)c1C,7.3,?,-28.7%
CC(C)(C)NC(=O)COC(=O)c1ccccc1OCC(=O)Nc1ccc(Br)cc1,-2.4,-4.7%,/
C=C(C)C(O)/C=C/c1ccc(C)cc1 (stereo not drawn),/,-0.9%[13.5 µM],/
CC(=O)C1=C(O)C(=O)N(CCO)C1c1ccccc1 (stereo not drawn),/,0.9%,/
SMILES,IMPase cell inh,ALDH1A1 inh,HPGD block
Cc1nc(Cl)c(C(=O)NC(=O)NCc2ccccc2)c(C)c1Cl,5.9,10.4%,0.5%
CC(C)(C)NC(=O)CCc1ncc(C(F)(F)F)cc1Cl,/,-9.6%,/
COc1ccc(NC(=S)NC(NC(=O)c2cccc(C)c2)C(Cl)(Cl)Cl)c([N+](=O)[O-])c1 (stereo not drawn),10.1,?,-22.5%
Cc1ccc(C)c(S(=O)(=O)N2CCN(CC(=O)NC(=O)NCc3ccccc3)CC2)c1,4.1,9.9%,-11.1%
Nc1c(-c2ccccc2)n[nH]c1-c1ccccc1,16.3,?,?
Fc1ccc(-c2csc3[n+]2CCS3)cc1,10.6,-6.8%,2.4%
Cc1cc[n+](-c2[nH]c(=O)sc2/C=N/NC([S-])=Nc2ccccc2)cc1,6.0,25.1µM*,-28.8%
NC(=O)CCc1c[nH]c2ccccc12,7.7,-9.2%,-12.9%
COC(=O)c1[nH]c2ccccc2c1NC(=O)C(C)N1CCN(C(=O)c2ccco2)CC1 (stereo not drawn),6.9,10.6%,-10.3%
Oc1ccc(CN2CCN(Cc3ccccc3)CC2)c2cccnc12,6.3,1.2%,-18.5%
O=C(c1cccc(C(F)(F)F)c1)N1CCCCCC1,-2.7,11.8%,?
CCOC(=O)N1c2ccccc2Sc2ccccc21,/,14.1%,/
COc1cc2c(cc1OC)-c1cc3nc4ccccc4nc3n1C(C)(C)C2,-7.2,?,?
CCCN(CC1CC1)C(=S)Nc1ccc(Oc2ccccc2)cc1,0.6,-7.4%,-1.9%
C=CCNC(=S)Nc1ccc(N(C)C)cc1,/,0.1%,/
COc1cc2[nH]c(=O)n(Cc3ccccc3Cl)c(=O)c2cc1OC,5.8,?,-4.2%

# Screening data deposited in PubChem BioAssay by National Center for Advancing Translational Sciences (NCATS).
